Laboratory results as given in PubChem BioAssay (Tox21).
Records with an inconclusive call do not appear. The source made the active and inactive calls. Calls follow the shape of the dose curve; as a rule, active = well fitted activation curve with a large enough effect in the signal ratio in the repeat runs (not every such curve was filed as active); inconclusive = weak or mixed curves; inactive = flat fitted curve, though single readings scatter; the % refers to the signal ratio.

Assay: qHTS assay to identify small molecule agonists of the TGF-beta/Smad signaling pathway (AID 1346859)
Conditions: SBE-bla HEK293T, TGF-beta/Smad beta-lactamase reporter, 5 h; series mostly up to 76.8 µM
Source text: U.S. Tox21 Program National Center for Advancing Translational Sciences [NCATS] NIH Chemical Genomics Center [NCGC] U.S. Environmental Protection Agency [EPA] National Institutes of Environmental Health Sciences [NIEHS] National Toxicology Program [NTP] U.S. Food and Drug Administration [FDA] Tox21 Assay Overview: Transforming growth factor beta (TGF-beta) superfamily consists of a large number of structurally related dimeric proteins that act as hormones or local mediators in regulating a wide range of biological functions. This superfamily includes TGF-betas themselves, the bone morphogenetic proteins (BMPs) and the activins. These ligands induce oligomerization of serine/threonine receptor kinases and phosphorylate the cytoplasmic signaling molecules of Smad protein family. CellSensor SBE-bla HEK 293T cell line (Life Technologies, Carlsbad, CA), responsive to TGF-beta was used to screen Tox21 10K compound library for identification of agonists/antagonists of the Smad signaling pathway. This cell line contains a beta-lactamase reporter gene under control of the Smad binding element (SBE) stably integrated into HEK 293T cells.
Tox21 Assay Protocol Summary: SBE-bla HEK 293T cells were dispensed at 4,000/well in 6 uL of assay medium into black wall/clear-bottom 1536-well plates using a Multidrop Combi (ThermoFisher Scientific, Waltham, MA) dispenser. After the assay plates were incubated at 37 C and 5% CO2 for an overnight, 23 nL of compounds dissolved in DMSO, positive controls or DMSO only was transferred to the assay plate by a Pintool station (Kalypsys, San Diego, CA). The assay plates were incubated at 37 C and 5% CO2 for 5 hr. One uL of LiveBLAzer B/G FRET substrate (Life Technologies) was added using a Flying Reagent Dispenser (Aurora Discovery, San Diego, CA) and the plates were incubated at room temperature for 2 hr. Fluorescence intensity (405 nm excitation, 460 nm and 530 nm emissions) was measured using an Envision plate reader (PerkinElmer, Shelton, CT).
% is scaled to controls: 0 for no effect and ±100 for the full control effect.

Structure (SMILES)	outcome	activation
CCCCc1ccc(O)cc1	inactive	
c1ccc(N2CCNCC2)cc1	inactive	
Cc1ncc(CNC(=O)N(CCCl)N=O)c(N)n1	inactive	
NC(=O)c1cc([N+](=O)[O-])cc([N+](=O)[O-])c1	inactive	
CC(CCc1ccccc1)NC(C)C(O)c1ccc(O)cc1 (stereo not given)	inactive	
Cc1cccc(C#N)c1	inactive	
Nc1cc2c3c(c1)C(c1ccccc1)=N[C@@H](NC(=O)c1cccnc1)C(=O)N3CC2	inactive	
CCCSP(=O)(OCC)Oc1ccc(Br)cc1Cl (stereo not given)	inactive	
O=C(O)C(Br)CBr (stereo not given)	inactive	
COc1cc(OC)nc(NC(=O)NS(=O)(=O)c2ncccc2OCC(F)(F)F)n1	inactive	
C[C@@H]1CN(C2CCC(C#N)(c3ccc(F)cc3)CC2)CC[C@]1(C(=O)O)c1ccccc1 (stereo not given in full)	inactive	
O=C1c2ccccc2C(=O)c2ccccc21		-3.6% [at 15.8 µM] (inactive)
CC1(C)CON(Cc2ccccc2Cl)C1=O	inactive	
COc1ccc(C(=O)N2CCCC2=O)cc1	inactive	
Clc1cccc(N2CCNCC2)c1	inactive	
c1coc(-c2nc3ccccc3[nH]2)c1	inactive	
Cc1ccccc1CO[C@@H]1C[C@@]2(C(C)C)CC[C@]1(C)O2	inactive	
COCC(=O)N(c1c(C)cccc1C)N1CCOC1=O	inactive	
NC1=NC(=O)C(c2ccccc2)O1 (stereo not given)	inactive	
O=C(Oc1ccc(Br)cc1)N1CCN2CCC1CC2	inactive	

Structure (SMILES)	outcome	activation
Cc1cnc[nH]1	inactive	
C=C(C)CN(CC)c1c([N+](=O)[O-])cc(C(F)(F)F)cc1[N+](=O)[O-]	inactive	
CC(C)CP(=S)(S)CC(C)C	inactive	
CNC(=O)Oc1ccccc1C1OCCO1	inactive	
O=c1oc2ccccc2c(O)c1C1CCCc2ccccc21 (stereo not given)	inactive	
N#CC(Cl)(Cl)Cl	inactive	
CCOP(=S)(Oc1cnc(C(C)(C)C)nc1)OC(C)C (stereo not given)	inactive	
CCCCP(CCCC)CCCC	inactive	
O=C(Nc1ccccc1)c1ccccc1I	inactive	
O=C(CCCN1CCC(n2c(=O)[nH]c3ccccc32)CC1)c1ccc(F)cc1	inactive	
COC(=O)C(C)Oc1ccc(Oc2ccc(Cl)cc2Cl)cc1 (stereo not given)	inactive	
[O]=[Cd]	inactive	
CCCCN(CCCCO)N=O	inactive	
ClC(Cl)C(Cl)Cl	inactive	
CNCC(=O)c1ccc(O)c(O)c1	inactive	
O=CNC(N1CCN(C(NC=O)C(Cl)(Cl)Cl)CC1)C(Cl)(Cl)Cl (stereo not given)	inactive	
CCC(=O)C(CCN(C)C)(c1ccccc1)c1ccccc1	inactive	
N#Cc1c(Cl)cccc1Cl	inactive	
CC(COc1ccc(Oc2ccccc2)cc1)Oc1ccccn1 (stereo not given)	inactive	
ClC(Cl)Br	inactive	
